Experimental data taken from the supplement of paper PMC4723716.
± gives the uncertainty stated by the source. In all, about 9,900 compounds were measured (“viability index relative to DMSO control”: median about 1, lowest 2% from about 0.85 on). The list comes from a sample in which the lowest values are over-represented; it also holds similar structures and randomly drawn compounds.

Test system: Plasmodium falciparum NF54 stage V gametocytes
Experiment: viability index relative to DMSO control (fraction); higher = less gametocyte killing
Conditions: 2.5 µM, incubation time: 72 h
Experimental: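 Broad DOS informer set and blood-stage-active DOS compounds screened in duplicate at 2.5 µM against P. falciparum NF54 stage V gametocytes with the serum-free one-step SaLSSA (1536-well): 72 h at 37 °C under low oxygen, then saponin lysis and MitoTracker Red CMXRos staining, with high-content imaging. Viability index = viable-object count divided by the plate mean of DMSO wells (0 = killed, about 1 = inactive).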

[1] = library set: Broad Institute DOS
[2] = library set: Broad Institute Blood Stage

SMILES | viability index [1] | viability index [2]
C[C@@H]1CN([C@H](C)CO)C(=O)c2cc(NS(=O)(=O)c3ccccc3)ccc2O[C@@H](C)CCCCO[C@@H]1CN(C)C(=O)C1CCCCC1 | 1.01 ± 0.13 | –
CN1C(=O)c2cc(NC(=O)c3cnccn3)ccc2OC[C@H]2O[C@H](CC(=O)NCC3CCCCC3)CC[C@@H]21 | 0.959 ± 0.028 | –
COc1ccc(S(=O)(=O)N(C)C[C@H]2OCCCC[C@H](C)Oc3ccc(NC(=O)Cc4ccccc4)cc3C(=O)N([C@@H](C)CO)C[C@H]2C)cc1 | 0.791 ± 0.031 | –
CCCC(=O)N1C[C@@]2(C1)CN([C@@H](CO)c1c2c2ccc(OC)cc2n1C)C(=O)Nc1cccc(F)c1 | 0.997 ± 0.13 | –
O=C(O)[C@H]1[C@H](CO)[C@H]2Cn3c(ccc(C4=CCCCC4)c3=O)[C@H]2N1Cc1ccc2c(c1)OCO2 | 1.01 ± 0.026 | –
CCc1cnc(N2[C@H](C#N)[C@@H](c3ccc(-c4cccc(F)c4)cc3)[C@@H]2CO)s1 | 1.12 ± 0.11 | –
C/C=C/c1cccc(-c2nc(C(=O)Nc3nccs3)cc3c2[C@@H](CCO)N(C(=O)NC(C)C)C3)c1 | 0.867 ± 0.035 | –
C[C@H]1CN([C@@H](C)CO)C(=O)c2cc(C#Cc3cccc(F)c3)cnc2O[C@@H]1CN(C)C(=O)C1CCCCC1 | – | 0.769 ± 0.073
O=C(c1cnccn1)N1CC(=O)N2[C@H](CO)[C@@H](c3ccc(-c4cccc(F)c4)cc3)[C@@H]2C1 | 0.99 ± 0.047 | –
C[C@@H]1CN([C@@H](C)CO)C(=O)c2ccccc2-c2ccccc2CO[C@@H]1CN(C)Cc1cccc2c1OCCCO2 | 1 ± 0.11 | –
CCS(=O)(=O)Nc1ccc2c(c1)C(=O)N(C)[C@@H]1CC[C@H](CC(=O)NCc3ccc(OC)cc3)O[C@H]1CO2 | 1.01 ± 0.078 | –
COc1ccc2c3c([C@@H](CO)N(CC4CCOCC4)C[C@]33CN(Cc4nccs4)C3)n(C)c2c1 | 1.1 ± 0.08 | –
C[C@H]1CN([C@@H](C)CO)C(=O)c2cc(/C=C/c3ccccc3)cnc2O[C@@H]1CN(C)C(=O)C1CCCCC1 | – | 0.643 ± 0.072
O=C(c1cnccn1)N1CC(=O)N2[C@@H](CO)[C@@H](c3ccc(-c4cccc(F)c4)cc3)[C@@H]2C1 | 1.02 ± 0.058 | –
C/C=C/c1ccc([C@H]2[C@@H](CO)N3CCCCN(S(=O)(=O)c4ccc(OC)cc4)C[C@@H]23)cc1 | 0.972 ± 0.078 | –
OC[C@@H]1[C@H](c2ccc(-c3ccc(F)cc3)cc2)[C@@H](CNC2CCCC2)N1CCC(F)(F)F | 0.557 ± 0.096 | –
Cc1noc(C)c1NC(=O)N[C@H]1C=C[C@H](CC(=O)Nc2ccc(-c3ccccc3)cc2)O[C@H]1CO | 1.0744 ± 0.00039 | –
C[C@@H]1CN([C@H](C)CO)C(=O)Cc2cc(NC(=O)c3ccncc3)ccc2O[C@H]1CN(C)C(=O)Nc1ccc(F)cc1 | 0.944 ± 0.12 | –
C[C@@H]1CN([C@H](C)CO)C(=O)c2ccccc2-c2ccccc2CO[C@H]1CN(C)C(=O)Nc1cccc(Cl)c1Cl | 0.863 ± 0.045 | –
COc1ccc(NC(=O)N(C)C[C@@H]2Oc3c(NC(=O)CCCCCC(=O)Nc4ccccc4N)cccc3C(=O)N([C@H](C)CO)C[C@H]2C)cc1 | 0.893 ± 0.012 | –
C[C@H]1CN([C@@H](C)CO)C(=O)c2cc(-c3cccc(C#N)c3)cnc2O[C@@H]1CN(C)C(=O)C1CCOCC1 | 1.04 ± 0.025 | –
CCCC(=O)N1C[C@@]2(C1)CN([C@H](CO)c1[nH]c3cc(OC)ccc3c21)S(=O)(=O)c1ccc(C)cc1 | 0.946 ± 0.074 | –
COc1cccc(S(=O)(=O)N2CCCCN3[C@H](C2)[C@H](c2ccc(C#CCC(C)C)cc2)[C@@H]3CO)c1 | 0.9833 ± 0.0041 | –

SMILES | viability index [1] | viability index [2]
C[C@H]1CN([C@@H](C)CO)C(=O)c2ccccc2-c2ccccc2CO[C@H]1CN(C)Cc1cccc2c1OCCCO2 | 0.825 ± 0.16 | –
CO[C@H]1CN(C)C(=O)c2cc(NC(=O)c3ccc(F)cc3)ccc2OC[C@@H](C)N(C(=O)CC2CC2)C[C@H]1C | 1.099 ± 0.004 | –
Cc1noc(C)c1S(=O)(=O)N(C)C[C@H]1OCCCC[C@@H](C)Oc2ccc(N(C)C)cc2C(=O)N([C@H](C)CO)C[C@@H]1C | 1.02 ± 0.029 | –
CCC(=O)N1C[C@]2(CCN(CC2)C(=O)Nc2ccccc2F)c2c([nH]c3cc(OC)ccc23)[C@H]1CO | 0.9987 ± 0.0051 | –
CC(C)NC[C@@H]1[C@H](c2ccc(C3=CCCCC3)cc2)[C@H](CO)N1S(C)(=O)=O | 0.996 ± 0.022 | –
CCCC(=O)Nc1ccc2c(c1)C(=O)N(C)C[C@@H](OC)[C@@H](C)CN(Cc1ccc(F)cc1)[C@@H](C)CO2 | 0.941 ± 0.11 | –
CC(C)NC(=O)N1Cc2cc(C(=O)NC3Cc4ccccc4C3)nc(-c3cccc(-c4cccnc4)c3)c2[C@@H]1CCO | 0.97 ± 0.052 | –
CN1C(=O)c2cc(NC(=O)Nc3ccc(Cl)cc3)ccc2OC[C@H]2O[C@@H](CC(=O)NCCN3CCCCC3)CC[C@H]21 | 1.01 ± 0.025 | –
CNC(=O)C[C@@H]1CC[C@@H]2[C@H](COC[C@@H](O)CN2Cc2ccccc2F)O1 | 1.08 ± 0.086 | –
Cc1cccc(-c2ccc([C@@H]3[C@@H]4CN(Cc5cccc(F)c5)C[C@H]3N4)cc2)c1 | 0.816 ± 0.064 | –
C[C@@H]1CN([C@H](C)CO)C(=O)c2ccccc2-c2ccccc2CO[C@@H]1CN(C)C(=O)c1cc(Cl)cc(Cl)c1 | 0.8517 ± 0.003 | –
CN(C)CC(=O)N1[C@H](C(=O)Nc2nccs2)[C@@H](CO)[C@@H]2Cn3c(ccc(C4=CCCCC4)c3=O)[C@@H]21 | 1.02 ± 0.015 | –
COc1ccccc1-c1ccc2c(c1)[C@@H]1[C@@H](CCN1C(=O)C1CCC1)[C@H](CO)N2 | 0.655 ± 0.025 | –
O=C(c1ccccn1)N1CC2(C1)[C@@H](c1ccccc1)[C@@H](CO)N2C(=O)C1CCCCC1 | 1.041 ± 0.0089 | –
COc1ccccc1C#Cc1ccc([C@H]2[C@H]3CN(C(=O)C4CCC4)CCCCN3[C@H]2CO)cc1 | 0.971 ± 0.013 | –
C[C@@H]1CN([C@@H](C)CO)C(=O)c2ccccc2-c2ccccc2CO[C@@H]1CN(C)Cc1ccccc1C(F)(F)F | 0.8276 ± 0.0015 | –
O=C(C[C@@H]1CC[C@H]2[C@@H](COC[C@@H](O)CN2C(=O)c2ccccc2F)O1)NCc1ccc(Cl)c(Cl)c1 | 1.09 ± 0.036 | –
COc1ccc(NC(=O)N(C)C[C@H]2Oc3ccc(NC(=O)Nc4cccc5ccccc45)cc3CC(=O)N([C@H](C)CO)C[C@@H]2C)cc1 | 0.968 ± 0.027 | –
COc1ccccc1C#Cc1ccc([C@H]2[C@@H](C#N)N(C(=O)C3CCC3)[C@H]2CO)cc1 | 0.846 ± 0.07 | –
C[C@@H]1CN([C@@H](C)CO)C(=O)c2ccccc2-c2ccccc2CO[C@@H]1CN(C)Cc1cccnc1 | 1.049 ± 0.005 | –
CN1C(=O)c2cc(NC(=O)c3ccc4c(c3)OCO4)ccc2OC[C@H]2O[C@@H](CC(=O)O)CC[C@@H]21 | 1.11 ± 0.071 | –
CCc1nc(N2[C@H](CO)[C@H](c3ccccc3-c3ccc(F)cc3)[C@@H]2C#N)sc1C | 1.03 ± 0.12 | –
